# In PubChem BioAssay (NCATS):
# Records with an inconclusive call do not appear. Calls of active or inactive are those of the source. Unless noted, the call rests on the fitted dose curve; in most records, active means well fitted curve in the direction sought with a large enough effect; inconclusive means small, poorly fitted or top-dose-only effect, or another doubt; inactive means no such curve, though single readings can be large; an effect the other way counts as inactive or inconclusive.
# Legend:
# [1] = qHTS to identify inhibitors of the type 1 interferon - major histocompatibility complex class I in skeletal muscle: primary screen against the NCATS Mechanism Interrogation Plate v5.0 (MIPE) Libary (AID 1347411); further: nearly all actives have a fitted effect of over 65% in size; further: potency means the concentration at half of the fitted maximal effect
# Summary of the method: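 Immortalized human C25cl48 myoblasts with HiBit knocked into endogenous HLA-B*08:01 were stimulated with 4.0 ng/ml IFN-beta and exposed to compounds (11-point 1:3 titration, top 46 uM final) for 24 hrs at 37 C; HiBiT lytic luminescence measured.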
# [2] = Primary qHTS for inhibitors of nuclear receptor binding SET domain protein 2 (NSD2) in an isogenic RCH-ACV NSD2 p.E1099K mutant (9B) (AID 1645876); further: nearly all actives have a fitted effect of over 70% in size; further: potency means the concentration at half of the fitted maximal effect
# [3] = molecular target: Glutathione peroxidase 1 (Homo sapiens) (UniProt P07203); test: Primary qHTS Assay for Inhibitors of Recombinant Selenoprotein Glutathione Peroxidase 1 (GPX1) (AID 1845191); further: nearly all actives have a fitted effect of over 65% in size
# Chain of Glutathione peroxidase 1 (Homo sapiens) (P07203 whole entry, looked up): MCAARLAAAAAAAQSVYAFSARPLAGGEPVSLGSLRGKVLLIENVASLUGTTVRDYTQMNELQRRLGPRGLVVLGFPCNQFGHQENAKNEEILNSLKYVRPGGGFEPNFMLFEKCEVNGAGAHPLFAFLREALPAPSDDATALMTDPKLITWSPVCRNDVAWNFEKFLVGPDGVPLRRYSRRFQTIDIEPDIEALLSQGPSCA
# Summary of the method: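 Recombinant GPX1 (10 nM final) was preincubated with compound for 30 min at room temperature, then reacted with 1 mM GSH, 0.5 mM CHP, 0.5 mM NADPH and 100 nM glutathione reductase; NADPH fluorescence (340/450 nm) was read at 0 and 15 min.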
# [4] = molecular target: Phospholipid hydroperoxide glutathione peroxidase GPX4 (Homo sapiens) (UniProt P36969); test: Primary qHTS Assay for Inhibitors of Recombinant Selenoprotein Glutathione Peroxidase 4 (GPX4) (AID 1845192); settings: outcome: dose series up to 50 µM unless noted; further: nearly all actives have a fitted effect of over 65% in size
# Chain of Phospholipid hydroperoxide glutathione peroxidase GPX4 (Homo sapiens) (P36969 whole entry, looked up): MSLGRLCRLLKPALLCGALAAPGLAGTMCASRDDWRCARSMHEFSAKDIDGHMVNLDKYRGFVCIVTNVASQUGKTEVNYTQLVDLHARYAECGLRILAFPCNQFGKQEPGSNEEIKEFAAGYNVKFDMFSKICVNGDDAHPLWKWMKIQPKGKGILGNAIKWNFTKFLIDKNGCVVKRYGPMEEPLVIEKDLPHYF
# Summary of the method: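 GR-coupled readout: 100 nM GR, 1 mM GSH, 0.5 mM NADPH; NADPH fluorescence (ex 340/em 450 nm) read at t=0 and after 15 min RT. GPX4 200 nM, preincubated 30 min with compound; substrate 0.5 mM CHP.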
# [5] = qHTS drug screen for cell cycle checkpoint inhibitors in PARPi-resistant BRCA-mutant ovarian cancer cell lines. (AID 1963452; calls by dose curve); settings: PEO1/OlaR viability, CellTiter-Glo luminescence, 96 h; for Z-AUC: stronger effect = lower value
# Summary of the method: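 PEO1, PEO4 and PEO1/OlaR ovarian cancer cells, 600 per well, exposed 96 h at 37C to a dilution series. Viability read by CellTiter-Glo luminescence, normalized to DMSO and empty wells; activity summarized as Z-AUC.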
# [6] = measured here: PEO1 parental Z-AUC
Compound,Potency [1],Potency [2],Potency [3],Potency [4],Z-AUC [5],"Z-AUC [5, 6]",Z-AUC ([5]; measured here: PEO4 Z-AUC),outcome [1],outcome [4],outcome [5]
C[C@@H]1C(=O)OC2[C@H](O)[C@]34[C@H]5C[C@@H](C(C)(C)C)[C@]36[C@@H](OC(=O)[C@@H]6O)O[C@@]4(C(=O)O5)[C@]21O (stereo partly specified),inactive,inactive,inactive,inactive,1.19 (inactive),0.871,0.917,–,–,–
CCN(CC)CCNc1ccc(C)c2sc3ccccc3c(=O)c12,26.2 µM (active),5.9 µM (active),inactive,–,-1.21 (inactive),-0.605,-0.562,–,–,–
CCNC(=O)Nc1ccc(Oc2ncnc(N)c2/C=N/OC)cc1Cl,inactive,20.9 µM (active),inactive,inactive,1.52 (inactive),1.52,1.49,–,–,–
CCn1c(=O)c2c(nc(/C=C/c3ccc(OC)c(OC)c3)n2C)n(CC)c1=O,inactive,inactive,inactive,inactive,0.577 (inactive),0.401,0.882,–,–,–
CCO[C@@H]1OC(=O)C[C@@H]1NC(=O)[C@@H]1CCCN2C(=O)CC[C@H](NC(=O)c3nccc4ccccc34)C(=O)N12,inactive,inactive,inactive,inactive,-0.883 (inactive),-0.455,-1.09,–,–,–
COC1=C2C[C@H](C)C[C@H](OC)[C@H](O)[C@@H](C)/C=C(/C)[C@H](OC(N)=O)[C@@H](OC)/C=C\C=C(\C)C(=O)NC(=CC1=O)C2=O,2.94 µM (active),inactive,inactive,–,0.322 (inactive),0.489,0.496,–,–,–
C[C@]12CCC3=C4CCC(=O)C=C4CC[C@H]3[C@@H]1CC[C@@]2(O)CC#N,inactive,inactive,inactive,inactive,1.33 (inactive),1.75,1.39,–,–,–
C[C@@]1(c2ncncc2F)NC(=O)c2cc(-c3cn[nH]c3)ccc21,20.8 µM (active),14.8 µM (active),inactive,inactive,-0.499 (inactive),-0.528,-0.372,–,–,–
Cc1ccc(NC(=O)NCc2ccc3c(c2)CN(C2CCC(=O)NC2=O)C3=O)cc1Cl (stereo unspecified),0.0147 µM (active),0.0015 µM (active),inactive,inactive,-3.37 (inactive),-3.53,-3.45,–,–,–
CCOC(=N)c1nc2ccc3ncnc(Nc4cc(F)c(F)cc4Cl)c3c2s1,inactive,inactive,inactive,inactive,-1.14 (inactive),-1.11,-1.07,–,–,–
Cc1cc(C)c2c(c1)[C@@H](N(Cc1cc(C(F)(F)F)cc(C(F)(F)F)c1)c1nnn(C)n1)CCCN2CC1CCC(C(=O)O)CC1 (stereo partly specified),inactive,inactive,–,–,0.561 (inactive),1.04,0.634,–,–,–
Fc1ccc(-c2csc3ncnc(NCc4ccc5c(c4)OCO5)c23)cc1,inactive,8.33 µM (active),inactive,inactive,0.367 (inactive),0.157,0.314,–,–,–
CN(C)CCNC(=O)NC[C@H]1CC[C@@H]2[C@H](O1)c1cc(C(F)(F)F)ccc1N[C@H]2c1ccccc1,inactive,0.263 µM (active),inactive,inactive,-0.264 (inactive),-0.891,-1.1,–,–,–
CC(=O)N[C@H]1[C@H](O[C@@H]2c3ccc(c(Cl)c3)Oc3cc4cc(c3O[C@@H]3O[C@H](CO)[C@@H](O)[C@H](O)[C@H]3NC(=O)CCCCCCCC(C)C)Oc3ccc(cc3Cl)C[C@H]3NC(=O)[C@H](N)c5ccc(O)c(c5)Oc5cc(O)cc(c5)[C@H](NC3=O)C(=O)N[C@H]4C(=O)N[C@H]3C(=O)N[C@@H]2C(=O)N[C@@H](C(=O)O)c2cc(O)cc(O[C@H]4O[C@H](CO)[C@@H](O)[C@H](O)[C@@H]4O)c2-c2cc3ccc2O)O[C@H](CO)[C@@H](O)[C@@H]1O,inactive,inactive,–,inactive,–,–,–,–,–,–
C[C@@H]1CC(=O)Nc2cccc(-c3ccc4c(c3)c(-c3cnn(C)c3)nn4C)c2N1,inactive,0.742 µM (active),inactive,–,1.34 (inactive),1.02,1.12,–,–,–
CCC(C)CNCC(=O)N1CCc2sccc2C1c1cccc(C)n1 (stereo unspecified),inactive,inactive,–,inactive,-0.668 (inactive),-0.627,-0.749,–,–,–
CONC(=O)Nc1ccc(-c2sc3c(c2CN(C)C)c(=O)n(-c2ccc(OC)nn2)c(=O)n3Cc2c(F)cccc2F)cc1,inactive,inactive,–,inactive,0.387 (inactive),0.895,0.818,–,–,–
Cc1c(NC(=O)c2cc(C(N)=O)nc3cc(F)ccc23)c(C(F)(F)F)nn1Cc1ccc(C(C)(C)C)cc1,inactive,inactive,inactive,inactive,-0.453 (inactive),-0.106,0.0379,–,–,–
COC(=O)N(CC(=O)O)Cc1cccc(OCc2nc(-c3ccc(Cl)cc3)oc2C)c1,inactive,–,inactive,–,1.24 (inactive),-0.00269,0.458,–,–,–
CN(C)C(N)=NC(=N)N,–,–,inactive,–,–,–,–,inactive,inactive [setting not given],inactive
COc1ccc(S(=O)(=O)NCc2ccc(C(=O)NCCc3ccc(Cl)cn3)cc2)cc1,inactive,–,inactive,inactive,-2 (inactive),-0.947,-0.745,–,–,–
NS(=O)(=O)c1ccc(NC(=S)N2CCN(C/C=C/c3ccccc3)CC2)cc1,inactive,–,inactive,inactive,0.177 (inactive),-0.364,-0.0827,–,–,–
